# Records with an inconclusive call do not appear. Calls of active or inactive are those of the source. Calls follow the shape of the dose curve; as a rule, active = well fitted inhibition curve with a large enough effect in the repeat runs; inconclusive = weak or mixed curves; inactive = flat fitted curve, though single readings scatter.
# Biological target: Luciferin 4-monooxygenase (Photinus pyralis) (UniProt P08659)
# Assay: qHTS assay to identify small molecule inhibitors of firefly luciferase (AID 1224835); also: nearly all actives have a fitted effect of over 25% in size
# Conditions: purified P. pyralis luciferase, luminescence inhibition; series mostly up to 115 µM; activity change, negative = inhibition: at the top concentration
# From the text: U.S. Tox21 Program National Center for Advancing Translational Sciences [NCATS] NIH Chemical Genomics Center [NCGC] U.S. Environmental Protection Agency [EPA] National Institutes of Environmental Health Sciences [NIEHS] National Toxicology Program [NTP] U.S. Food and Drug Administration [FDA] Tox21 Assay Overview: Firefly (Photinus pyralis) luciferase is one of the most commonly used transcriptional reporters. Firefly luciferase reporter-gene assays are generally considered one of the most sensitive assay types (Wood, 1995; Wood, 1998). However, it was initially observed, in 1991, by Thompson et al., that compounds that resemble the substrates of firefly luciferase (FLuc) can act as competitive inhibitors of the enzyme, and that these compounds, upon interaction with luciferase in the cell, can actually stabilize the protein and increase its half-life. Previous profiling work by other groups to determine the prevalence of compounds that affect FLuc enzymatic activity (PubChem AID 411) identified that ~3% of the MLSMR library (then at ~72K) inhibited FLuc. […] Thus the Tox21 10K library is profiled for activity against FLuc using a biochemical assay of purified FLuc and KM concentrations of FLuc substrates (D-luciferin and ATP).
# These assay plates were then treated with 23nL of compound or DMSO using a Kalypsys pin tool, which allows for delivery of a 6-point interplate titration of each compound to the assay plate (quantitative HTS.) 1 uL of firefly luciferase mix (containing 50 mM Tris acetate, pH 7.6, 0.04 uM P. pyralis luciferase, 0.01% Tween, 0.05% BSA and dH2O) was then delivered by FRD to each well. Luciferase activity was then measured using a ViewLux CCD imager.
# % is scaled to controls: 0 for no effect and ±100 for the full control effect; potency is read from the fitted curve at half-maximal effect.
# Luciferin 4-monooxygenase (Photinus pyralis), sequence (P08659 whole entry, looked up): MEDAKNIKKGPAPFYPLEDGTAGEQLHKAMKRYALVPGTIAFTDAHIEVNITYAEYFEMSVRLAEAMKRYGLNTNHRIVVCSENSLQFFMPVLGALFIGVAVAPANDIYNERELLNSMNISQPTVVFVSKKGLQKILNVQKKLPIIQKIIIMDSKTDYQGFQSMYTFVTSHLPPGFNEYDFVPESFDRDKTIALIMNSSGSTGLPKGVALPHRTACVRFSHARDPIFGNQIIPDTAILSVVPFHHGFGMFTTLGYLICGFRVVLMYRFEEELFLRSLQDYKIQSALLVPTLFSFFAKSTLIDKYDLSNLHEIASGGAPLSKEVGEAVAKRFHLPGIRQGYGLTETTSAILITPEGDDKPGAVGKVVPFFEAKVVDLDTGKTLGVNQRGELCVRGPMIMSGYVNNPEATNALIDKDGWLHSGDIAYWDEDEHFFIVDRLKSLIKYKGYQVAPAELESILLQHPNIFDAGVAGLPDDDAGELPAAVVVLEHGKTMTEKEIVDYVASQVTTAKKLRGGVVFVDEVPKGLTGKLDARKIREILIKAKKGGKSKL
Compound,"activity change, negative = inhibition",Potency
Nc1nc(Cl)cc(Cl)n1,3.78% (inactive),
CC/C=C\CCCCCCCCCCOC(C)=O,4.81% (inactive),
O=CN1CCCCC1,0.758% (inactive),
CC[N+](C)(CC)CC,-0.0973% (inactive),
N=C(N)S(=O)O,-1.36% (inactive),
CCCOc1ccc(C(=O)OCCN(CC)CC)cc1N,-0.526% [at 52.9 µM] (inactive),
COCCCOc1cc(C[C@@H](C[C@H](N)[C@@H](O)C[C@H](C(=O)NCC(C)(C)C(N)=O)C(C)C)C(C)C)ccc1OC,-0.955% [at 52.9 µM] (inactive),
CCCC(=O)CC,-0.549% (inactive),
CCC(C)(C)C,0.903% (inactive),
CCCCOCCCC,3.37% (inactive),
CCc1ccc(CC)cc1,3.64% (inactive),
CCCC[O][Al]([O]CCCC)[O]CCCC,8.25% (inactive),
COC(C)(C)CC(C)=O,2.34% (inactive),
Clc1ccc2c(c1)Nc1ccccc1S2,-8.48% [at 52.9 µM] (inactive),
N=C(N)N1CCc2ccccc2C1,-2.87% [at 10.5 µM] (inactive),
COc1ccc2cc(CCC(C)=O)ccc2c1,,13.8 µM (active)
CC(O)C(CO)C(C)O (stereo not given),1.18% (inactive),
CC(=O)Oc1ccc(C(C)=O)cc1,-1.43% (inactive),
CCN1CCN(C(=O)N[C@@H](C(=O)N[C@@H]2C(=O)N3[C@@H]2SC(C)(C)[C@H]3C(=O)O)c2ccccc2)C(=O)C1=O,-0.887% [at 52.9 µM] (inactive),
CC(O)CCCCn1c(=O)c2c(ncn2C)n(C)c1=O (stereo not given),8% [at 52.9 µM] (inactive),

Compound,"activity change, negative = inhibition",Potency
CCCCC(O)/C=C(C)/C=C/C=C/C(=O)N1CCCC1=O (stereo not given),-0.985% [at 52.9 µM] (inactive),
CSC(=O)c1cccc2nnsc12,-10.9% (inactive),
N#Cc1ccccc1C#N,-0.348% (inactive),
O=C(O)CCCCCCCCCC(=O)O,4.48% (inactive),
Cc1ccc(OC(=O)CC(C)C)cc1,,35.6 µM (active)
CCOc1ccccc1OCCN[C@H](C)Cc1ccc(OC)c(S(N)(=O)=O)c1,1.55% [at 52.9 µM] (inactive),
CC(C)(O)CCCC1=CCC(C=O)CC1 (stereo not given),-0.657% (inactive),
COc1ccccc1N1CCN(CC(O)COc2cc(OC)c(OC)c(OC)c2)CC1 (stereo not given),2.11% [at 52.9 µM] (inactive),
C[C@@H]1CC[C@@]2(OC1)O[C@H]1C[C@H]3[C@@H]4CC[C@H]5C[C@@H](O)CC[C@]5(C)[C@H]4CC(=O)[C@]3(C)[C@H]1[C@@H]2C,8.12% [at 10.5 µM] (inactive),
c1coc(Cn2cccc2)c1,-0.754% (inactive),
C/C(=N\O)c1ccc(OCC(=O)N2CCCCC2)cc1,,12.3 µM (active)
CC(=O)SC[C@@H](C)C(=O)N1CCC[C@H]1C(=O)N[C@@H](Cc1ccccc1)C(=O)O,3.21% [at 52.9 µM] (inactive),
N=C(N)N,4.34% [at 52.9 µM] (inactive),
CO/N=C(\C(=O)O)c1csc(NC(=O)CCl)n1,5.77% [at 52.9 µM] (inactive),
Cc1cc(O)c(Cl)cc1C,-9.09% (inactive),
CCCc1ccc(O)c(OC)c1,-3.07% (inactive),
CC(=O)SCC(CC(=O)c1ccc(C)cc1)C(=O)O (stereo not given),,27.5 µM (active)
O=C(O)P(=O)(O)O,4.89% [at 52.9 µM] (inactive),
Cc1ccc(O)c([N+](=O)[O-])c1,-4.07% (inactive),
CC(C)(O)c1ccc(C(C)(C)O)cc1,1.99% (inactive),

# Reference: PubChem BioAssay (Tox21)
